Reference: publication PMC5540273 (PLoS ONE, 2017)

Tests used:
Conditions in all cases: concentration: 1 μM, replicates: in singlicate; n = 1
[1] = tested on: DAPK2
[2] = tested on: DAPK3
[3] = tested on: T1, DCAMKL1
T1 construct: gene DCLK1

[4] = tested on: T2, DCAMKL2
T2 construct: gene DCLK2

[5] = tested on: T3, DCAMKL3
T3 construct: gene DCLK3

[6] = tested on: DDR1
[7] = tested on: DDR2
[8] = tested on: T4, DLK
T4 construct: gene MAP3K12

[9] = tested on: T5, DMPK2
T5 construct: gene CDC42BPG

[10] = tested on: DMPK
[11] = tested on: T6, DRAK1
T6 construct: gene STK17A

[12] = tested on: T7, DRAK2
T7 construct: gene STK17B

[13] = tested on: DYRK1A
[14] = tested on: DYRK1B
[15] = tested on: DYRK2
[16] = tested on: EGFR
[17] = tested on: EIF2AK1
[18] = tested on: EPHA1
[19] = tested on: EPHA2
[20] = tested on: EPHA3
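Further: KINOMEscan kinase panel screen.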

Row | SMILES | %Inh [1] [%] | %Inh [2] [%] | %Inh [3] [%] | %Inh [4] [%] | %Inh [5] [%] | %Inh [6] [%] | %Inh [7] [%] | %Inh [8] [%] | %Inh [9] [%] | %Inh [10] [%] | %Inh [11] [%] | %Inh [12] [%] | %Inh [13] [%] | %Inh [14] [%] | %Inh [15] [%] | %Inh [16] [%] | %Inh [17] [%] | %Inh [18] [%] | %Inh [19] [%] | %Inh [20] [%]
1 | O=S(=O)(c1ccc(-c2ccnc3[nH]ccc23)cc1)N1CCCC1 [GSK846226] | 48 | 76 | 23 | 0 | 0 | 0 | 0 | 0 | 15 | 3 | 73 | 0 | 21 | 11 | 35 | 33 | 0 | 5 | 0 | 11
2 | Cc1csc(-c2nc(Nc3ccncc3)c3ccccc3n2)n1 [GW869640] | 26 | 48 | 29 | 28 | 30 | 22 | 35 | 0 | 35 | 17 | 10 | 0 | 18 | 0 | 29 | 1 | 14 | 0 | 0 | 30
3 | COc1ccc(Nc2nccc(NCCNC(=O)Nc3ccccc3F)n2)cc1 [GSK1379901] | 0 | 8 | 15 | 0 | 8 | 11 | 0 | 0 | 0 | 0 | 2 | 0 | 19 | 0 | 6 | 20 | 10 | 33 | 25 | 0
4 | CC(C)(C)c1ccc(C(=O)Nc2cn3cc(-c4cccnc4)ccc3n2)cc1 | 13 | 8 | 45 | 12 | 25 | 24 | 0 | 0 | 17 | 5 | 10 | 5 | 42 | 65 | 51 | 17 | 3 | 12 | 12 | 9
5 | Nc1ncnc2[nH]c(-c3ccccc3)nc12 [AH5015] | 0 | 27 | 11 | 0 | 13 | 0 | 13 | 21 | 0 | 0 | 5 | 0 | 46 | 15 | 68 | 25 | 100 | 16 | 23 | 0
6 | Cc1c(Cn2ccn3c(=O)cc(N4CCOCC4)nc23)cccc1C(F)(F)F [GSK2289044] | 12 | 12 | 3 | 0 | 13 | 0 | 8 | 0 | 0 | 64 | 0 | 0 | 10 | 21 | 14 | 40 | 2 | 9 | 13 | 27
7 | COc1cc(Nc2nccc(N3CCC(NC(=O)Nc4cc(C)ccc4C)C3)n2)cc(OC)c1OC (stereo not drawn) [GSK1379762] | 0 | 7 | 0 | 12 | 0 | 43 | 10 | 30 | 22 | 0 | 0 | 0 | 25 | 16 | 19 | 63 | 0 | 22 | 8 | 0
8 | Cl.Oc1ccc(-c2nc(-c3ccccc3)[nH]c2-c2ccncc2)cc1 [SB-428218] | 0 | 31 | 6 | 15 | 7 | 9 | 59 | 58 | 0 | 0 | 0 | 0 | 17 | 0 | 0 | 31 | 5 | 55 | 1 | 0
9 | COC(=O)c1c(-c2ccccc2)c2cc(C(=O)O)ccc2c(=O)n1Cc1ccccc1 | 0 | 0 | 5 | 4 | 26 | 92.6 | 63 | 0 | 0 | 12 | 0 | 0 | 7 | 32 | 0 | 0 | 0 | 0 | 3 | 15
10 | Cc1ccc(C(=O)Nc2ccc(Nc3ccnc4cc(-c5ccccn5)ccc34)cc2O)cc1.Cl [GW440146] | 0 | 13 | 0 | 0 | 16 | 12 | 10 | 47 | 0 | 0 | 0 | 11 | 18 | 0 | 0 | 32 | 0 | 4 | 0 | 0
11 | CN1C(=O)C(Nc2ccc(Cl)c(C(=O)O)c2)=C(c2ccc(Cl)cc2)C1=O [SB-404290] | 9 | 14 | 0 | 6 | 10 | 0 | 0 | 0 | 0 | 0 | 0 | 0 | 2 | 0 | 0 | 0 | 0 | 5 | 0 | 18
12 | CCn1c(-c2cccnc2O)nc2cnccc21 [SB-736715] | 0 | 0 | 0 | 3 | 0 | 0 | 0 | 19 | 0 | 0 | 0 | 0 | 0 | 54 | 0 | 7 | 0 | 0 | 0 | 0
13 | Cc1cccc(-c2nc(C)cc(Nc3ccncc3)n2)n1 [GSK257997] | 2 | 14 | 11 | 3 | 13 | 0 | 1 | 0 | 89 | 0 | 12 | 0 | 6 | 13 | 14 | 30 | 0 | 0 | 9 | 0
14 | O=C(Nc1ccccc1)Nc1cccc(Oc2ccc3nccn3n2)c1 | 0 | 0 | 0 | 0 | 69 | 97.8 | 1 | 0 | 0 | 4 | 0 | 1 | 0 | 45 | 0 | 33 | 0 | 14 | 30 | 34
15 | O=C(Nc1ccc2c(c1)OCO2)NC1CCN(c2ccnc(Nc3ccc(F)cc3)n2)C1 (stereo not drawn) [GSK1379724] | 0 | 0 | 0 | 7 | 32 | 0 | 52 | 24 | 9 | 0 | 0 | 0 | 27 | 0 | 3 | 0 | 0 | 18 | 16 | 0
